Bioassay records: PubChem BioAssay, National Center for Advancing Translational Sciences (NCATS)
Most compounds without a hit are left out; they make up all but 10% or so of the library.
Luciferase inh: blocks purified firefly luciferase enzyme activity; P08659; purified P. pyralis luciferase, luminescence, biochemical; Potency, µM (highest dose often 115 µM), actives largely listed as inhibitors; 2.5% of 76,000 active; further: nearly all actives have a fitted effect of over 65% in size
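Purified 10nM P. pyralis luciferase with 10uM D-luciferin and 10uM ATP in 50mM Tris acetate pH 7.5, 10mM Mg acetate, 0.01% Tween-20, 0.05% BSA. qHTS titration; luminescence read by CCD imager.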
NIH3T3 tox: cytotoxic compounds in NIH 3T3 cells | Potency, µM (highest dose often 96.7 µM), usual class: inhibitors | AID 1345082 | 4.3% of 94,000 active | NIH 3T3 viability, CellTiter-Glo ATP luminescence, 48-72 h; further: nearly all actives have a fitted effect of over 55% in size
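Viability of NIH 3T3 cells after 48 or 72 hr compound treatment at 37 °C was assessed by CellTiter-Glo, with luminescence imaged following a 10 min room-temperature step.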
NPR1 antag: antagonists of human natriuretic peptide receptor Npr1; P16066; HEK293 hNpr1 GloSensor cGMP, ANP-stimulated luminescence; Potency, µM (doses to about 46.3 µM), hits mostly inhibitors; 1.6% of 76,000 active; AID 1347048; calls by dose curve; further: nearly all actives have a fitted effect of over 60% in size
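HEK293 cells stably expressing human Npr1 and cGMP GloSensor pGS-40F, loaded 2 h with 2% GloSensor reagent, given compound 30 min at room temperature. Luminescence read before and 20 min after 0.1 nM hNppA.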
GPT2 inh: inhibitors of human GPT2 alanine aminotransferase; Q8TD30; Recombinant GPT2, coupled pyruvate oxidase/HRP Amplex Red fluorescence; 0.25% of 100,000 active; AID 1671188; Potency, µM (doses to about 57.7 µM), usual class: inhibitors; further: nearly all actives have a fitted effect of over 60% in size
Target sequence (Q8TD30 whole entry, looked up): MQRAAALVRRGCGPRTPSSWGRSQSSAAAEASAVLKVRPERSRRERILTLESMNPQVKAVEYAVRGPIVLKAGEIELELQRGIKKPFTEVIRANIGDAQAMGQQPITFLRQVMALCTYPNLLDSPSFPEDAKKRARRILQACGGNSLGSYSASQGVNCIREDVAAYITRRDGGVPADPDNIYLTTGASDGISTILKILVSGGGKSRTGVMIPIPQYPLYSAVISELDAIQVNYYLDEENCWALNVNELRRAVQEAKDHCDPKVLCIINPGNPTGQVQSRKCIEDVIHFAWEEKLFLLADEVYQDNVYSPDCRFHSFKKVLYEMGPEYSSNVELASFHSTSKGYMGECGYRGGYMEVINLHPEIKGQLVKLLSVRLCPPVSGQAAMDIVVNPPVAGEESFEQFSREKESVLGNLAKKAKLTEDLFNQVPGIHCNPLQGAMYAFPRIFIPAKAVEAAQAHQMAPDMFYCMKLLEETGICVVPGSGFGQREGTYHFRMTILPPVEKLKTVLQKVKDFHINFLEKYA
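Inhibition is scored from Amplex Red fluorescence generated when pyruvate oxidase and HRP act on pyruvate released by GPT2. Reactions contain 10ng/uL enzyme, 250uM a-KG and 2mM L-alanine and run 30 min at room temperature.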
HEK293 tox: HEK 293 cell cytotoxicity; HEK 293 viability, ATP luminescence (CellTiter-Glo), 48-72 h; Potency, µM (top dose mostly 115 µM), usual class: inhibitors; 6.6% of 94,000 active; further: nearly all actives have a fitted effect of over 60% in size
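Luminescence from cellular ATP, measured with CellTiter-Glo, indicates HEK 293 viability. Cells plated at 250 cells/well are treated with compound for 48 or 72 hr at 37 degree Celsius before reagent addition.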
A number is an active result; . = inactive; ? = inconclusive; / = no result shown. Unless noted, the call rests on the fitted dose curve; in most records, active means well fitted curve in the direction sought with a large enough effect; inconclusive means small, poorly fitted or top-dose-only effect, or another doubt; inactive means no such curve, though single readings can be large; an effect the other way counts as inactive or inconclusive.

SMILES | Luciferase inh | NIH3T3 tox | NPR1 antag | GPT2 inh | HEK293 tox
COc1ccc(NC(=O)C2CCN(C(=O)c3nnn4c3COC(c3ccc(C)cc3)C4)CC2)cc1 (centres undefined) | ? | . | . | . | .
Cc1cn2nc(C(=O)N3CCC(NC(=O)COc4ccc(F)cc4)CC3)cc2c(=O)[nH]1 | . | . | . | . | .
Nc1cccn2nc(-c3ccccc3)nc12 | 16µM | ? | . | . | .
CNC(=O)c1cn2cc(-c3ccc(OC)cc3)sc2n1 | / | 100µM | / | . | 71µM
CC(C)c1ccc(CN2CCC3(CC2)COCCN3C(=O)OCc2ccccc2)cc1 | . | 35µM | ? | . | 50µM
O=C(CCn1ccn2nc3c(c2c1=O)CCCC3)Nc1cccc(OC(F)(F)F)c1 | . | . | . | . | .
CN1Cc2ccc(Nc3ccccc3)nc2C(C)(C(=O)NCc2cccs2)C1 (centres undefined) | . | ? | . | ? | 71µM
CCNC(=O)N1CCOC(CN(CC(C)C)C(=O)c2cccc(OC)c2)C1 (centres undefined) | . | . | . | . | .
O=C1CCN(CC(O)Cc2ccccc2)c2ccccc2CCN1C/C=C/c1ccccc1 (centres undefined) | / | ? | / | ? | 22µM
COCCNc1ncc(-c2ccnc(C)c2)c2c1OCC2 | . | ? | . | . | ?
COc1ccc(CCNC(=O)C[C@@H]2c3nc(NC(=O)CC(C)(C)C)sc3C[C@@H]3[C@](C)(CO)[C@H](O)CC[C@]32C)cc1OC | . | . | . | . | .
COC(=O)CNC(=O)c1nc(-c2ccccc2)c2ccccn12 | . | ? | . | . | ?
O=C(Nc1cccc(C(F)(F)F)c1)c1nc2c(o1)CCN(Cc1ccccc1)CC2 | . | ? | . | ? | ?
O[C@H]1[C@H](NCC2CCCCC2)[C@H]2CO[C@H](O2)[C@@H]1N1CCC(Cc2ccccc2)CC1 | . | 32µM | . | . | 40µM
Cc1ccc(-n2c(C3CCN(C(=O)Cc4ccccc4C)CC3)n[nH]c2=O)cc1 | . | ? | . | . | .
COc1ccccc1Nc1ccnc(N2CCC[C@H]2C(=O)NCCSC)n1 | / | . | / | . | .
CN1CCC(N2C[C@@H]3C[C@H]2C(=O)N(Cc2cccnc2)c2ccccc2O3)CC1 | . | . | . | . | .
CN1CCC2(C1)CN(CC1CCOCC1)c1ccc(C(=O)NCCCO)cc12 (centres undefined) | . | 89.1µM | . | ? | ?
O=C1Nc2ccc(-c3ccc4c(c3)OCO4)cc2C(=O)N2CCN(C(=O)NC3CCCCC3)C[C@H]12 | . | ? | . | . | ?
COc1ccc(CNC(=O)c2noc(-c3ccc(C)cc3)n2)cc1 | . | . | . | . | .
COc1ccc(C(=O)Nc2ccc(-c3noc([C@@H]4CCCN4Cc4cnc5ccccc5c4)n3)cn2)cc1 | ? | 28µM | 13µM | . | 22µM
c1cnc2nc(-c3c[nH]c4ncccc34)[nH]c2c1 | 89µM | ? | . | . | ?
Cc1cc(NC(=O)N2CCCC(Cn3c(C)nc4cccnc43)C2)ccc1Br (centres undefined) | . | ? | . | . | 32µM
CCc1cccc2c(C(CC(=O)N3CCCC3)c3ccc(Cl)c(Cl)c3)c[nH]c12 (centres undefined) | . | ? | . | . | 40µM
Cc1ccc(-c2cccc(CN3CCCC3C(=O)NCC(C)C)c2)cc1Cl (centres undefined) | / | 35µM | / | / | 40µM
SMILES | Luciferase inh | NIH3T3 tox | NPR1 antag | GPT2 inh | HEK293 tox
CC(C)c1ccc(C(=O)NCc2ccnc3[nH]ccc23)cc1 | 25µM | ? | . | . | ?
COc1ccc(F)cc1-c1ccc(CN2CCCCC2C(=O)NCC(F)F)cc1 (centres undefined) | / | ? | / | / | 35.5µM
CC(=O)N1CCN(C(=O)c2nc3sccn3c2-c2ccccc2)CC1 | / | . | / | . | .
Cc1ccc(OCC(=O)NCC23CCCC=C2NC(=O)CC3)cc1 (centres undefined) | / | . | / | . | .
O=C(C1CC1)N1CCC2(CC1)CCN(CCc1ccccc1)c1ccccc1O2 | ? | . | . | . | ?
O=C(Cc1ccc(F)cc1)N1CCC2(CC1)CC(c1cccc(C(F)(F)F)c1)=NO2 | / | 40µM | / | / | 50µM
COCCN1Cc2nc(-c3cnn(Cc4ccccc4)c3)ccc2OCC1=O | . | 45µM | . | . | ?
COc1ccc(OCC2CC3(CCCCC3)CN2S(=O)(=O)c2c(C)noc2C)cc1 (centres undefined) | / | . | / | . | 28.2µM
CN1CCC(N[C@H]2C[C@@H](Cc3cc(-c4ccc(F)cc4)on3)C2(C)C)CC1 | 63µM | 7.1µM | ? | . | 8.9µM
CN(C)c1ccc(-c2noc([C@@H]3CCCN3Cc3nc4ccccc4n3C)n2)cn1 | . | ? | . | . | 112µM
O=C(Cc1cccc(Cl)c1)N1CCCC(C(=O)N2CCC(c3ccccc3)CC2)C1 (centres undefined) | / | ? | / | . | ?
C[S+](=O)([O-])c1ccc(-c2nccc3c(=O)cc(-c4ccncc4)oc23)cc1 | . | 32µM | . | . | ?
Cc1ccc(C(=O)NC2CCN(Cc3cccc(-c4ccc(F)c(F)c4)c3)CC2)cc1 | / | 35µM | / | . | ?
Cn1c2c(c3cc(F)ccc31)CN(C(=O)Nc1cccc(Cl)c1)CC2 | ? | 20µM | ? | . | ?
COc1ccccc1-c1cnc(Nc2ccc3c(c2)OCCO3)c2c1CCO2 | 14.1µM | . | ? | . | ?
CN(C)c1ccc(CN2Cc3[nH]cnc3C[C@H]2c2nc(-c3ccccc3)no2)cc1 | 39.8µM | ? | . | . | ?
Cc1nc(C2CC(O)C2)cc(N2CCN(CCc3ccccc3)CC2)n1 (centres undefined) | . | . | . | . | ?
COc1ccc(CN2CCNc3cnc(OCc4cccnc4)cc3C2)cn1 | . | . | ? | . | ?
CCN(C(=O)CN1C(=O)NC2(CCS(=O)(=O)CC2)C1=O)c1cccc(C)c1 | . | . | . | . | .
COc1ccc(OC)c(S(=O)(=O)N2CCC(c3nc(-c4cccn4C)no3)CC2)c1 | / | ? | / | . | 40µM
C=CC(C)(C)C1(CC2NC(=O)C3CCCN3C2=O)C(=O)Nc2cc3c(cc21)C=CC(C)(C)O3 (centres undefined) | / | / | / | . | /
O=C(c1ccccc1F)N1CCC2(C1)C(=O)N(CCc1ccccc1)c1ccccc12 (centres undefined) | . | ? | . | . | 40µM
C=CCN1Cc2cc(F)ccc2N(CC(O)COc2ccccc2)CCC1=O (centres undefined) | / | ? | / | / | 45µM
O=c1c2c(CO)c(-c3ccc(F)cc3)nn2ccn1Cc1ccc(Br)cc1 | . | . | ? | . | ?
O=C(c1nnc(CN2CCOCC2)n1-c1ccccc1)N1CCC[C@@H]1C(c1ccccc1)c1ccccc1 | . | ? | . | . | ?
